Laboratory results reported in the supplement of paper PMC8728848.
The sample as a whole holds a higher share of the strongest signals than the screen did.

Legend:
Test in all cases: glycan array binding signal (z-score within array); higher = stronger binding
Settings in all cases: glycan notation: IUPAC condensed, linker removed
[1] = target: Fuc(a1-2)Gal(b1-3)GalNAc(b1-4)[Neu5Ac(a2-3)]Gal(b1-4)Glc
In short: (§1)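 Glycan array data were curated from 3228 arrays in the Consortium for Functional Glycomics database and kept only where the protein sequence was available. Glycan names were converted to IUPAC-condensed notation, and columns mapping to the same glycan were averaged. The binding signal is a within-array Z-score, averaged across arrays of the same protein sequence at different concentrations or buffers and across linkers. Negative Z-scores can be read as non-binding.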

[2] = target: Fuc(a1-2)Gal(b1-3)[Fuc(a1-4)]GlcNAc
In short: as §1

[3] = target: Fuc(a1-2)Gal(b1-4)[Fuc(a1-3)]GlcNAc(b1-2)Man(a1-3)[Fuc(a1-2)Gal(b1-4)[Fuc(a1-3)]GlcNAc(b1-2)Man(a1-6)]Man(b1-4)GlcNAc(b1-4)GlcNAc
In short: as §1

[4] = target: Fuc(a1-2)[Gal(a1-3)]Gal(b1-4)Glc
In short: as §1

[5] = target: Fuc(a1-2)[Gal(a1-3)]Gal(b1-4)GlcNAc
In short: as §1

[6] = target: Fuc(a1-3)[Gal(b1-4)]GlcNAc(b1-4)Gal(b1-4)[Fuc(a1-3)]GlcNAc(b1-4)Gal(b1-4)[Fuc(a1-3)]GlcNAc
In short: as §1

[7] = target: Fuc(a1-3)[Gal3S(b1-4)]GlcNAc6S
In short: as §1

[8] = target: Fuc(a1-4)GlcNAc
In short: as §1

[9] = target: Gal(a1-3)Gal
In short: as §1

[10] = target: Gal(a1-3)Gal(b1-3)[Fuc(a1-4)]GlcNAc(b1-2)Man(a1-3)[Gal(a1-3)Gal(b1-3)[Fuc(a1-4)]GlcNAc(b1-2)Man(a1-6)]Man(b1-4)GlcNAc(b1-4)GlcNAc
In short: as §1

[11] = target: Gal(a1-3)Gal(b1-4)GlcNAc(b1-3)GalNAc
In short: as §1

[12] = target: Gal(b1-3)GlcNAc(b1-3)Gal(b1-4)GlcNAc(b1-6)[Gal(b1-3)GlcNAc(b1-3)]Gal(b1-4)Glc
In short: as §1

[13] = target: Gal(b1-3)[Fuc(a1-4)]GlcNAc(b1-3)Gal(b1-4)[Fuc(a1-3)]GlcNAc
In short: as §1

[14] = target: Gal(b1-3)[Neu5Ac(a2-6)]GalNAc
In short: as §1

[15] = target: Gal(b1-4)GlcNAc(b1-3)[Gal(b1-4)GlcNAc(b1-6)]Gal(b1-4)GlcNAc
In short: as §1

[16] = target: Gal(b1-4)GlcNAc(b1-6)[Gal(b1-3)]GalNAc
In short: as §1

[17] = target: GalNAc(b1-4)GlcNAc(b1-2)Man(a1-3)[GalNAc(b1-4)GlcNAc(b1-2)Man(a1-6)]Man(b1-4)GlcNAc(b1-4)GlcNAc
In short: as §1

[18] = target: GlcNAc(a1-4)Gal(b1-4)GlcNAc(b1-3)Gal(b1-4)[Fuc(a1-3)]GlcNAc(b1-3)Gal(b1-4)[Fuc(a1-3)]GlcNAc
In short: as §1

[19] = target: GlcNAc(b1-2)Gal(b1-3)GalNAc
In short: as §1

[20] = target: GlcNAc(b1-3)Gal(b1-3)GalNAc
In short: as §1

[21] = target: GlcNAc(b1-3)GalNAc
In short: as §1

[22] = target: Man(a1-2)Man(a1-3)[Man(a1-6)]Man(a1-6)[Man(a1-2)Man(a1-3)]Man(b1-4)GlcNAc(b1-4)GlcNAc
In short: as §1

[23] = target: Man(a1-3)[Man(a1-6)]Man(a1-6)[Man(a1-3)]Man
In short: as §1

[24] = target: Neu5Ac(a2-3)Gal(b1-3)GlcNAc(b1-3)Gal(b1-4)GlcNAc
In short: as §1

[25] = target: Neu5Ac(a2-3)Gal(b1-4)GlcNAc(b1-3)Gal(b1-4)GlcNAc(b1-3)Gal(b1-4)GlcNAc
In short: as §1

[26] = target: Neu5Ac(a2-3)Gal(b1-4)GlcNAc(b1-3)Gal(b1-4)[Fuc(a1-3)]GlcNAc
In short: as §1

[27] = target: Neu5Ac(a2-3)Gal(b1-4)[Fuc(a1-3)]GlcNAc(b1-3)GalNAc
In short: as §1

[28] = target: Neu5Ac(a2-6)Gal(b1-4)GlcNAc(b1-2)Man(a1-3)[Neu5Ac(a2-6)Gal(b1-4)GlcNAc(b1-2)Man(a1-6)]Man(b1-4)GlcNAc(b1-4)GlcNAc
In short: as §1

[29] = target: Neu5Ac(a2-6)Gal(b1-4)GlcNAc(b1-2)Man(a1-6)[GlcNAc(b1-2)Man(a1-3)]Man(b1-4)GlcNAc(b1-4)GlcNAc
In short: as §1

[30] = target: Neu5Ac(a2-6)Gal(b1-4)GlcNAc(b1-3)GalNAc
In short: as §1

[31] = target: Neu5Ac(a2-6)GlcNAc(b1-4)GlcNAc
In short: as §1

[32] = target: Neu5Ac(a2-8)Neu5Ac(a2-8)Neu5Ac(a2-8)Neu5Ac(a2-3)[GalNAc(b1-4)]Gal(b1-4)Glc
In short: as §1

[33] = target: Neu5Gc(a2-3)Gal(b1-4)GlcNAc
In short: as §1

B1: PEB3 (Campylobacter jejuni), Q0PBL7 (protein)
chain: MKKIITLFGACALAFSMANADVNLYGPGGPHTALKDIANKYSEKTGVKVNVNFGPQATWFEKAKKDADILFGASDQSALAIASDFGKDFNVSKIKPLYFREAIILTQKGNPLKIKGLKDLANKKVRIVVPEGAGKSNTSGTGVWEDMIGRTQDIKTIQNFRNNIVAFVPNSGSARKLFAQDQADAWITWIDWSKSNPDIGTAVAIEKDLVVYRTFNVIAKEGASKETQDFIAYLSSKEAKEIFKKYGWRE
glycan array binding signal (z-score) [1]: 0.671 | glycan array binding signal (z-score) [2]: 7.5 | glycan array binding signal (z-score) [3]: 4.64 | glycan array binding signal (z-score) [4]: -1.35 | glycan array binding signal (z-score) [5]: 0.283 | glycan array binding signal (z-score) [6]: 0.144 | glycan array binding signal (z-score) [7]: 0.696 | glycan array binding signal (z-score) [8]: -0.82 | glycan array binding signal (z-score) [9]: -0.384 | glycan array binding signal (z-score) [10]: 4.25 | glycan array binding signal (z-score) [11]: 0.06 | glycan array binding signal (z-score) [12]: -0.921 | glycan array binding signal (z-score) [13]: -0.524 | glycan array binding signal (z-score) [14]: -1.27 | glycan array binding signal (z-score) [15]: -0.199 | glycan array binding signal (z-score) [16]: 0.227 | glycan array binding signal (z-score) [17]: 4.25 | glycan array binding signal (z-score) [18]: 3.7 | glycan array binding signal (z-score) [19]: -0.834 | glycan array binding signal (z-score) [20]: 2.96 | glycan array binding signal (z-score) [21]: -0.715 | glycan array binding signal (z-score) [22]: -0.005 | glycan array binding signal (z-score) [23]: -1.11 | glycan array binding signal (z-score) [24]: -0.117 | glycan array binding signal (z-score) [25]: -1.17 | glycan array binding signal (z-score) [26]: 0.473 | glycan array binding signal (z-score) [27]: 4.53 | glycan array binding signal (z-score) [28]: 0.39 | glycan array binding signal (z-score) [29]: -0.237 | glycan array binding signal (z-score) [30]: -0.21 | glycan array binding signal (z-score) [31]: -0.895 | glycan array binding signal (z-score) [32]: -0.3 | glycan array binding signal (z-score) [33]: -0.701
